# The supplement of paper PMC10849652
# About 8,800 targets were measured; listed, in parts, are those with a hit and a random draw of the rest. About 0.5% of all pairs of compound and target were hits. Values without a mark were called inactive.
# Assays:
# Assay in all cases: log2 fold change, soluble protein after heating vs DMSO (PISA); higher = thermal stabilisation; K562 lysate, 10 uM; active = over 0.2 and 3.5 SD of the protein, either way, in both replicates (recomputed)
# vemurafenib = compound: CCCS(=O)(=O)Nc1ccc(F)c(C(=O)c2c[nH]c3ncc(-c4ccc(Cl)cc4)cc23)c1F [vemurafenib]
# Summary of the method: (§1)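 K562 pellets were dounce-homogenised in PBS pH 7.4 with 1 mM MgCl2, and the crude extract at 1 mg/mL protein was treated with 10 μM compound for 30 min. Aliquots were heated for 3 min across 48°C-58°C, pooled, and brought to 0.5% NP-40 at 4°C; soluble protein was the supernatant after 21,000xg for 90 min. Soluble protein was quantified by TMTpro 16plex LC-MS/MS with channel sums equalised, and reported as log2 fold change in thermal stability against DMSO controls, with values from duplicates.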
# [1] = compound: CCCS(=O)(=O)Nc1ccc(F)c(C(=O)c2c[nH]c3ncc(Cl)cc23)c1F
# Summary of the method: as §1
# barasertib = compound: CCN(CCCOc1ccc2c(Nc3cc(CC(=O)Nc4cccc(F)c4)[nH]n3)ncnc2c1)CCOP(=O)(O)O [barasertib]
# Summary of the method: as §1
# [2] = compound: CC[C@@H]1C(=O)N(C)c2cnc(Nc3ccc(C(=O)NC4CCN(C)CC4)cc3OC)nc2N1C1CCCC1
# Summary of the method: as §1
# volasertib = compound: CC[C@@H]1C(=O)N(C)c2cnc(Nc3ccc(C(=O)N[C@H]4CC[C@H](N5CCN(CC6CC6)CC5)CC4)cc3OC)nc2N1C(C)C [volasertib]
# Summary of the method: as §1
# [3] = compound: CCn1c(C(=O)N(C2CC2)C2CC2)cc2c3c(ncn3C)c(Nc3cc(C)n(C)n3)nc21
# Summary of the method: as §1
# [4] = compound: CCn1cc(-c2ccnc3[nH]c(-c4cccc(CN(C)C)c4)cc23)c(-c2ccc(NC(=O)N(C)C)cc2)n1
# Summary of the method: as §1
# [5] = compound: CN1CCC(CNc2ccc3ncc(-c4cccc(OC(F)(F)F)c4)n3n2)CC1
# Summary of the method: as §1
# saracatinib = compound: CN1CCN(CCOc2cc(OC3CCOCC3)c3c(Nc4c(Cl)ccc5c4OCO5)ncnc3c2)CC1 [saracatinib]
# Summary of the method: as §1
# sotrastaurin = compound: CN1CCN(c2nc(C3=C(c4c[nH]c5ccccc45)C(=O)NC3=O)c3ccccc3n2)CC1 [sotrastaurin]
# Summary of the method: as §1
# alvocidib = compound: CN1CC[C@H](c2c(O)cc(O)c3c(=O)cc(-c4ccccc4Cl)oc23)[C@H](O)C1 [alvocidib]
# Summary of the method: as §1
# Tubastatin A = compound: CN1CCc2c(c3ccccc3n2Cc2ccc(C(=O)NO)cc2)C1 [Tubastatin A]
# Summary of the method: as §1
# [6] = compound: CNC(=O)C1=CC=CC=C1NC2=NC(=NC=C2Cl)NC3=C(C=C(C=C3)N4CCOCC4)OC
# Summary of the method: as §1
# defactinib = compound: CNC(=O)c1ccc(Nc2ncc(C(F)(F)F)c(NCc3nccnc3N(C)S(C)(=O)=O)n2)cc1 [defactinib]
# Summary of the method: as §1
# [7] = compound: CNc1nc(-c2ccc3c(N)n[nH]c3c2)cc(N2C[C@@H](C(=O)NC3CCCCC3)CC[C@H]2C)n1
# Summary of the method: as §1
# encorafenib = compound: COC(=O)N[C@@H](C)CNc1nccc(-c2cn(C(C)C)nc2-c2cc(Cl)cc(NS(C)(=O)=O)c2F)n1 [encorafenib]
# Summary of the method: as §1
# [8] = compound: COC(=O)[C@H](CCSC)NC(=O)C1=C(C=C(C=C1)NC[C@H](CS)N)C2=CC=CC=C2
# Summary of the method: as §1
# alisertib = compound: COc1cc(Nc2ncc3c(n2)-c2ccc(Cl)cc2C(c2c(F)cccc2OC)=NC3)ccc1C(=O)O [alisertib]
# Summary of the method: as §1
# [9] = compound: COc1cc2nc(-c3cc(F)ccc3O)nc(N[C@@H]3CNC[C@H]3C(C)(C)O)c2cc1OC
# Summary of the method: as §1
# gefitinib = compound: COc1cc2ncnc(Nc3ccc(F)c(Cl)c3)c2cc1OCCCN1CCOCC1 [gefitinib]
# Summary of the method: as §1
# Sequence of UniProt Q5TEJ8 (Q5TEJ8 whole entry, looked up): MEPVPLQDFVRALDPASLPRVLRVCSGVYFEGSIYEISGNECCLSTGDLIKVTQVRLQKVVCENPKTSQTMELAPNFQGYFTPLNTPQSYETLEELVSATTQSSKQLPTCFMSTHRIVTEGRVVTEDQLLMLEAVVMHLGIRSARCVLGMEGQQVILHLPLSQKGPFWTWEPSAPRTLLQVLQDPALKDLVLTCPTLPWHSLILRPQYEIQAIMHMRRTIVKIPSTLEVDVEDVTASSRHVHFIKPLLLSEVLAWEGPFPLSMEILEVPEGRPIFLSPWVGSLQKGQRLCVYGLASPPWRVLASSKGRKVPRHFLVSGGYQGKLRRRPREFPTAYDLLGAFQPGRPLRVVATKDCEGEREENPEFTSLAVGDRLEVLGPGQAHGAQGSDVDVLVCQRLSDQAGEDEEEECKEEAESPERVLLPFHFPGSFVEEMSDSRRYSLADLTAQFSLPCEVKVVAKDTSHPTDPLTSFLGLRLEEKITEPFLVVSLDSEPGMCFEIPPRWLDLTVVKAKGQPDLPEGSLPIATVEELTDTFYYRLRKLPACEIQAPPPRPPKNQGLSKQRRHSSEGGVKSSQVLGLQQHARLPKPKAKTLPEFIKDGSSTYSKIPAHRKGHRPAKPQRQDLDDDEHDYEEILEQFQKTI
# Sequence of UniProt Q86UE8 (Q86UE8 whole entry, looked up): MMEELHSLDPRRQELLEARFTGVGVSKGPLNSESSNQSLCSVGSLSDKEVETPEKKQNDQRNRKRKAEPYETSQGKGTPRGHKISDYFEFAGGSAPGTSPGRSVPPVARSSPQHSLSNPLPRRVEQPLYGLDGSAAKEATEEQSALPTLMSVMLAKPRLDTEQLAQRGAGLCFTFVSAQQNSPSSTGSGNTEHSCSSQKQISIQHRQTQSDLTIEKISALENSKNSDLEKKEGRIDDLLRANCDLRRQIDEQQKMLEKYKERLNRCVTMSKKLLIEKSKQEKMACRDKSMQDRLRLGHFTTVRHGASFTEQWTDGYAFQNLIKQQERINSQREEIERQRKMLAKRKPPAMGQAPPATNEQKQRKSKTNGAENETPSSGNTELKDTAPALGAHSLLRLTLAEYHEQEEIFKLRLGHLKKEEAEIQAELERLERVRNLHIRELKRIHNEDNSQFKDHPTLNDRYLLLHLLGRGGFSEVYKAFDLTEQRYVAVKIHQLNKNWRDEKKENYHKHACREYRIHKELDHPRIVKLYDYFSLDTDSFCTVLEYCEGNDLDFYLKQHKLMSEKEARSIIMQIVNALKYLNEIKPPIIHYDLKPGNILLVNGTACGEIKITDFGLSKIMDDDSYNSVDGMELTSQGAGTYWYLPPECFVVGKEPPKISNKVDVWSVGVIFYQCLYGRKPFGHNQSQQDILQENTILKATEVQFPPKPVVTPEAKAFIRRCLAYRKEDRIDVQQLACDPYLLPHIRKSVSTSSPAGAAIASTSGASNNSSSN
# Sequence of UniProt O43493 (O43493 whole entry, looked up): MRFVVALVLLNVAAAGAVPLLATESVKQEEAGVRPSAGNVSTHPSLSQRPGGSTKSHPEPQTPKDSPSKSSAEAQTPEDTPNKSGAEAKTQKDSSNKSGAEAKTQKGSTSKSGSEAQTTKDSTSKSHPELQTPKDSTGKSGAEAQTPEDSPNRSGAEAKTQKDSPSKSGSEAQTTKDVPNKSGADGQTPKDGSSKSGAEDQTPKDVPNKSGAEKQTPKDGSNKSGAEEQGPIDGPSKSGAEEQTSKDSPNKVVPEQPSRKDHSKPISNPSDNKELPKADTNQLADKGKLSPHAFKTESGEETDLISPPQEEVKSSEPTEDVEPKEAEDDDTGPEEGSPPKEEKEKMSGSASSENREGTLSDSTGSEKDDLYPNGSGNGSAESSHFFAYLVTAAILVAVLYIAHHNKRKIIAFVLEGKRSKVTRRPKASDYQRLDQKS
# Sequence of UniProt P0DPH7 (P0DPH7 whole entry, looked up): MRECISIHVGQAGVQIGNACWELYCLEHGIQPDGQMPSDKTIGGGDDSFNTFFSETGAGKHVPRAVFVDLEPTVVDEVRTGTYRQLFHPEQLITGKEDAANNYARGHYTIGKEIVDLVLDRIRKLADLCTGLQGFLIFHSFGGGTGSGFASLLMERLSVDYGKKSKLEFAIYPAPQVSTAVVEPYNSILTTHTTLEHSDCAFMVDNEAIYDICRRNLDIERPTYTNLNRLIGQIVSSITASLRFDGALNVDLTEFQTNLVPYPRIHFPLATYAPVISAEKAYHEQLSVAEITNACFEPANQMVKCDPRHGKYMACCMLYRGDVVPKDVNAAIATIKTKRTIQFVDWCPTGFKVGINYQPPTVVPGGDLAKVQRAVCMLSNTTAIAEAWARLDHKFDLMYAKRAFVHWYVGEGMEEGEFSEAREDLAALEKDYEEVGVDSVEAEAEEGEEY
# Sequence of UniProt Q9Y2W6 (Q9Y2W6 whole entry, looked up): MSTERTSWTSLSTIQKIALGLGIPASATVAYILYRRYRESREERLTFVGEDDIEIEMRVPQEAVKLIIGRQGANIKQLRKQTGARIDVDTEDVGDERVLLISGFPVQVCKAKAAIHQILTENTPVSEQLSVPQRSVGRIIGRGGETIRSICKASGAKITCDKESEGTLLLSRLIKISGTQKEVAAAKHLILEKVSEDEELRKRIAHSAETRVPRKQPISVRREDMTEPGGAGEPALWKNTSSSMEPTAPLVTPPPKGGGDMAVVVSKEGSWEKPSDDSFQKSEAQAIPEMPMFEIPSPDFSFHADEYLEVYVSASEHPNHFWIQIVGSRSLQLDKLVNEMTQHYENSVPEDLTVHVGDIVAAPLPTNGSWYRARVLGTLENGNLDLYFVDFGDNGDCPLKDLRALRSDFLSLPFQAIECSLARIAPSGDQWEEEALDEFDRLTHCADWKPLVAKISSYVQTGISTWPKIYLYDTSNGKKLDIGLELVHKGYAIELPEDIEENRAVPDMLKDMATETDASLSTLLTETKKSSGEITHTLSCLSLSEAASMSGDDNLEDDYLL
# Sequence of UniProt Q9H4B7 (Q9H4B7 whole entry, looked up): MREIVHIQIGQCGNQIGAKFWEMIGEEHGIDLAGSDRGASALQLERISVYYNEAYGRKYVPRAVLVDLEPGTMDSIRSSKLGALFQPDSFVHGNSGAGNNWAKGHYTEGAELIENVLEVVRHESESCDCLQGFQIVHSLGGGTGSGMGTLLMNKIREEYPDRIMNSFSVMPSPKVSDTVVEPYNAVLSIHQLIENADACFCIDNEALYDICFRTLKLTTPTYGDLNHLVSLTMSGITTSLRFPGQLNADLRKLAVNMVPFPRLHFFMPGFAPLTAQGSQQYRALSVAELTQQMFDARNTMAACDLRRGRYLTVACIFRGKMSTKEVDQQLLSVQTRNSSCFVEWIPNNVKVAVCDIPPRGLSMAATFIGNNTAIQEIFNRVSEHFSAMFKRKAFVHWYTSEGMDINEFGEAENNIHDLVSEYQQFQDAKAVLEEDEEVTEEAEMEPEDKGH
# Sequence of UniProt A6NFQ2 (A6NFQ2 whole entry, looked up): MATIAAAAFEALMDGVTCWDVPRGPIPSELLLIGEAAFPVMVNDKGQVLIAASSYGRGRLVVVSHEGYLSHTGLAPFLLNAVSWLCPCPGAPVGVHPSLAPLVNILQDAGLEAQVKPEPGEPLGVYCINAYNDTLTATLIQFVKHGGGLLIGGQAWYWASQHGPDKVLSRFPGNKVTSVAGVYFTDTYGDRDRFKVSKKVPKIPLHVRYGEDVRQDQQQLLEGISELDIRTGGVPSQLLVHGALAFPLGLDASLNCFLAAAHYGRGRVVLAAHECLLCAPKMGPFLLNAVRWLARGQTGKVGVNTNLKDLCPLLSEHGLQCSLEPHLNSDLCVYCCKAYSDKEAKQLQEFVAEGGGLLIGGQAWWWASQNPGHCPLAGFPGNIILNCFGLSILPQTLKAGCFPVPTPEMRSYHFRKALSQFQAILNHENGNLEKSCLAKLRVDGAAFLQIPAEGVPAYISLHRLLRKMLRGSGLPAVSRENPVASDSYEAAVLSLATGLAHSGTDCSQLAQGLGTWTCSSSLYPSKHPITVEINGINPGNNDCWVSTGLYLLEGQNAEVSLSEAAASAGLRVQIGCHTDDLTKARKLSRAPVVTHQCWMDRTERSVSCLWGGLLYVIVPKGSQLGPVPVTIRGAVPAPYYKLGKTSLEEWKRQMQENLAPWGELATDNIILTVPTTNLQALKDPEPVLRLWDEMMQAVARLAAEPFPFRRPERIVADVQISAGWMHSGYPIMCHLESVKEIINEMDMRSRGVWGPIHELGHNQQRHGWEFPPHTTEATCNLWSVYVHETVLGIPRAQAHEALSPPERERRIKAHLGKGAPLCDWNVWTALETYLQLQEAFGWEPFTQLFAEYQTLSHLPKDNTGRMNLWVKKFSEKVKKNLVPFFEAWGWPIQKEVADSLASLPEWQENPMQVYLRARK
# Sequence of UniProt O95801 (O95801 whole entry, looked up): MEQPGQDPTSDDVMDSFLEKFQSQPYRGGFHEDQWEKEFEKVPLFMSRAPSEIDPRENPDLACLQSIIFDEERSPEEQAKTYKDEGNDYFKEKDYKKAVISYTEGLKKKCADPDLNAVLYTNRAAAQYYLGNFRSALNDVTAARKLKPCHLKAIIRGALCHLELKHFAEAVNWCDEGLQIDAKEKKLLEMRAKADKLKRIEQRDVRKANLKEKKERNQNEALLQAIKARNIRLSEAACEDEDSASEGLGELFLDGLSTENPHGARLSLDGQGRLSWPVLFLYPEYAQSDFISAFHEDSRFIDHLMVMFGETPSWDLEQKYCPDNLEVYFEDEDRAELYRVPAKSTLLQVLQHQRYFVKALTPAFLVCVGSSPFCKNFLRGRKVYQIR
Target,log2 fold change (vemurafenib),log2 fold change [1],log2 fold change (barasertib),log2 fold change [2],log2 fold change (volasertib),log2 fold change [3],log2 fold change [4],log2 fold change [5],log2 fold change (saracatinib),log2 fold change (sotrastaurin),log2 fold change (alvocidib),log2 fold change (Tubastatin A),log2 fold change [6],log2 fold change (defactinib),log2 fold change [7],log2 fold change (encorafenib),log2 fold change [8],log2 fold change (alisertib),log2 fold change [9],log2 fold change (gefitinib)
TRIM33 isoform 2 (UniProt Q9UPN9),-0.018,-0.003,0.009,-0.008,-0.039,0.023,-0.132,0.05,0.027,0.043,-0.029,-0.131,0.016,-0.001,-0.006,0.006,0.052,-0.003,0.046,0.005
TTC4 (UniProt O95801),0.004,0.05,-0.004,0.008,-0.024,0.007,-0.089,-0.027,0.033,0.005,-0.012,-0.183,0.078,0.004,0.003,0.021,-0.005,0.008,-0.017,-0.003
TGOLN2 isoform 7 (UniProt O43493),0.02,0.023,-0.023,0.05,0.035,-0.094,-0.012,0.036,-0.033,0.06,-0.053,0.003,-0.052,0.005,0.045,0.014,-0.031,-0.059,0.02,-0.048
UBE4A isoform 2 (UniProt Q14139),-0.008,-0.001,-0.009,0.003,-0.053,0.031,-0.03,-0.081,0.011,0.025,0,-0.087,0.029,0.011,-0.073,0.018,-0.102,0.018,0.013,-0.041
TPP2 (UniProt P29144),-0.015,0.01,-0.024,-0.016,-0.023,0.009,0.025,-0.012,-0.016,-0.009,0.018,-0.028,-0.014,-0.014,-0.03,0,0.068,-0.02,0,0.008
TLK2 isoform 2 (UniProt Q86UE8),-0.015,-0.011,0.017,-0.068,-0.03,-0.009,-0.171,0.085,0.021,0.26 (active),-0.027,-0.07,-0.03,0.117,-0.071,0.046,-0.063,-0.01,0.041,-0.004
THEMIS2 (UniProt Q5TEJ8),-0.004,0.11,-0.052,0.016,0.132,0.015,-0.019,0.004,0.01,-0.016,-0.036,-0.069,0.024,0.028,0,-0.027,0.023,0.052,-0.159,0.025
TUBB1 (UniProt Q9H4B7),-0.039,0.011,0.002,-0.025,-0.087,0.034,0.15,-0.025,-0.002,-0.045,0.026,-0.059,0.021,0.07,-0.005,-0.015,0.071,-0.013,-0.034,-0.047
TCAF2 (UniProt A6NFQ2),0.052,0.041,-0.048,-0.027,-0.049,0.045,0.003,-0.05,0.004,-0.017,-0.016,-0.183,-0.026,0.067,-0.026,0.006,0.044,0.03,-0.067,-0.042
TJP1 isoform 2 (UniProt Q07157),0.023,0,-0.003,0.064,-0.01,-0.045,-0.046,0.057,0.014,0.014,-0.011,0.047,-0.02,-0.018,0.043,-0.013,0.011,-0.007,0.007,-0.017
TDRKH (UniProt Q9Y2W6),0.07,0.055,0.031,-0.195,-0.052,-0.003,-0.095,0.058,-0.004,-0.039,-0.017,-0.064,0.019,0.033,0.042,0.007,0.008,-0.049,0.04,0.001
TUBA3C (UniProt P0DPH7),0.037,0.021,-0.011,-0.041,-0.026,0.012,-0.062,-0.013,0.013,0.048,-0.012,-0.15,0.01,-0.013,-0.018,-0.037,0.042,-0.023,-0.035,-0.005
